In PubChem BioAssay:
Active and inactive are the calls of the source. Unless noted, the rule behind the calls is not given here.

How the values were obtained:
[1] = system: XIP peptide (Xip251-270) binding; assay: XIP fragment 251-270 binding compounds – biochemical, small-molecule microarray, fluorescence 635/667 nm, 0.1 µg/mL protein, primary screen (AID 1182); settings: fluorescent protein binding, 635 nm, higher = more signal, called active from +8 up or from −8 down
XIP peptide (Xip251-270) = assay: compounds binding XIP fragment 251-270 – biochemical, small-molecule microarray, fluorescence 635/667 nm, 0.5 µg/mL protein, primary screen (AID 1183); settings: fluorescence 635 nm, higher = more signal
[2] = blood-stage malaria parasite viability loss – strain 3D7, DAPI fluorescence, 100 nL, primary screen (AID 1184);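 note: parasites grown inside human red blood cells in medium with human serum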; settings: P. falciparum 3D7 growth, 3 d, higher = more signal
[3] = biological target: Homeobox protein Hox-A13 (Mus musculus) (UniProt Q62424); assay: disruptors of Hoxa13 oligonucleotide interaction – biochemical, fluorescence polarization, labeled oligonucleotide, primary screen (AID 1185); settings: Hoxa13:DNA binding, 15 min, higher = more signal, called active from +8 up or from −8 down
Sequence of Homeobox protein Hox-A13 (Mus musculus) (Q62424 whole entry, looked up): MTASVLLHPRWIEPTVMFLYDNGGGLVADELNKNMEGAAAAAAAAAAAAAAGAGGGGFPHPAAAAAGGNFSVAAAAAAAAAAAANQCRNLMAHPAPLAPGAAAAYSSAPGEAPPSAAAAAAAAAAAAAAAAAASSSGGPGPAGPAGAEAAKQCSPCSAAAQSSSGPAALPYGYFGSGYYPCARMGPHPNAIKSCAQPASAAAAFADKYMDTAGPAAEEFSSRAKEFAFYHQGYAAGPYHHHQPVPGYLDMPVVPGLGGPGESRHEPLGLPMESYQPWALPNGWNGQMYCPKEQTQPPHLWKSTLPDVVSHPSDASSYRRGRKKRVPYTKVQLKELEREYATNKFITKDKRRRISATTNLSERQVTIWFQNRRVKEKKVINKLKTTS

[4] = blockers of DNA damage checkpoint Chk1 activation – imaging, HeLa, hydroxyurea, phospho-Chk1 antibody, percent positive cells, primary screen (AID 1186); settings: hydroxyurea-induced phospho-Chk1 immunofluorescence imaging, higher = more signal
[5] = blockers of DNA damage checkpoint Chk1 activation – imaging, HeLa, hydroxyurea, phospho-Chk1 nuclear intensity, primary screen (AID 1187); settings: hydroxyurea-induced phospho-Chk1 immunofluorescence imaging, higher = more signal

| SMILES | composite z-score [1] | composite z-score (XIP peptide (Xip251-270)) | z-score [2] | z-score [3] | z-score [4] | z-score [5] |
| --- | --- | --- | --- | --- | --- | --- |
| CC(C)N1C(=O)[C@@]2(Cc3ccccc31)c1ccccc1C(=O)N(Cc1ccccc1)[C@H]2c1ccc(CO)cc1 | -0.205 (inactive) | -0.0467 | -0.32 | -0.075 (inactive) | 0.273 (inactive) | 0.685 (inactive) |
| CN(C)C(=O)[C@]1(CCS(=O)(=O)c2ccccc2)N=C(c2ccc(OCCCO)cc2)O[C@@H]1c1ccccc1CN=[N+]=[N-] | 0.556 (inactive) | 0.816 | -2.13 | -4.39 (inactive) | -0.376 (inactive) | -0.0306 (inactive) |
| CC(C)(C)OC(=O)CC[C@]1(C(N)=O)N=C(c2ccc(OCCCO)cc2)O[C@H]1c1ccccc1N=[N+]=[N-] | 0.466 (inactive) | 0.351 | 0.129 | -6.52 (inactive) | -0.373 (inactive) | -0.285 (inactive) |
| C=CCC(OC(C)=O)[C@@H]1[C@@H](N(Cc2cccc3ccccc23)C(=O)c2ccc(C)cc2)c2cc(OCCCO)ccc2N1C(=O)Cc1ccc2ccccc2c1 (stereo partly specified) | -0.929 (inactive) | 0.0814 | -0.145 | -0.0782 (inactive) | -0.648 (inactive) | -0.416 (inactive) |
| O=C1N(Cc2ccccc2)Cc2ccccc2C[C@@]12COC(c1ccc(OCCCO)cc1)=N2 | 0.704 (inactive) | 0.311 | -2.08 | -4.67 (inactive) | -0.266 (inactive) | 0.273 (inactive) |
| [N-]=[N+]=NCc1ccccc1C[C@@]1(C(N)=O)N=C(c2ccc(OCCCO)cc2)O[C@@H]1c1ccccc1N=[N+]=[N-] | 0.497 (inactive) | 0.63 | -2.41 | -4.99 (inactive) | 0.627 (inactive) | 1.02 (inactive) |
| C=C(/C=C\CNS(=O)(=O)c1ccc(C)cc1)[C@H](O)[C@H]1CCCN1S(=O)(=O)c1ccccc1[N+](=O)[O-] | -0.167 (inactive) | -0.167 | -1.8 | -5.5 (inactive) | -0.225 (inactive) | 0.161 (inactive) |
| CC[C@@H](O[Si](C#C[Si](C(C)C)(C(C)C)C(C)C)(C(C)C)C(C)C)c1cn([C@H](CO)Cc2ccccc2)nn1 | -0.0433 (inactive) | 0.411 | -0.348 | -1.31 (inactive) | -0.058 (inactive) | -0.0008 (inactive) |
| COCCOC(=O)N1C(=O)[C@@]2(c3cc(C#CCNC(N)=O)ccc31)[C@H](c1ccc(O)cc1)N1[C@H](c3ccccc3)[C@H](c3ccccc3)OC(=O)[C@H]1[C@@H]2C(=O)N1CCc2cc(OC)c(OC)cc2C1 | -0.0561 (inactive) | 0.329 | -0.0011 | -1.73 (inactive) | 0.0017 (inactive) | -0.0878 (inactive) |
| COC(=O)[C@@]1(Cc2ccc(F)cc2)[C@@H]2C(=CC(=O)[C@H]2CC(=O)C(=O)N2CCCC2)CN1C(=O)c1ccccc1 | 0.47 (inactive) | 0.839 | -1.72 | -4.84 (inactive) | 0.261 (inactive) | 0.278 (inactive) |
| Cc1ccc(S[C@]2(C(=O)NC(C)C)CC(=O)N(Cc3ccccc3)[C@@H]2c2ccc(CO)cc2I)cc1 | 1.69 (inactive) | -0.304 | -0.158 | -3.33 (inactive) | -0.641 (inactive) | -0.268 (inactive) |
| COC(=O)C(CC#Cc1ccc2c(c1)[C@]1(C(=O)N2)[C@H](C(=O)N2CCN(c3ncccn3)CC2)[C@H]2C(=O)O[C@H](c3ccccc3)[C@H](c3ccccc3)N2[C@@H]1c1ccc(O)cc1)C(=O)OC | 0.959 (inactive) | 0.782 | -2.28 | -2.37 (inactive) | -0.413 (inactive) | -1.02 (inactive) |
| CN1C(=O)C2C=CC(C(O)c3ccc(I)cc3)N(N(c3ccccc3)c3ccccc3)C2C1=O (stereo unspecified) | 0.157 (inactive) | 0.348 | 0.387 | -1.5 (inactive) | -0.839 (inactive) | -1.1 (inactive) |
| C=CCNC(=O)[C@H]1[C@@H]2C(=O)O[C@@H](c3ccccc3)[C@@H](c3ccccc3)N2[C@@H](c2ccc(OCCO)cc2)[C@]12C(=O)N(C(=O)OCCOC)c1ccc(C#CCNC(N)=O)cc12 | 0.797 (inactive) | 0.579 | 0.0978 | -1.67 (inactive) | -0.128 (inactive) | -0.209 (inactive) |
| COc1ccc([Si](C)(C)[C@H]2[C@H](CC(=O)N(CCO)Cc3ccccc3)O[C@@]3(C(=O)N(Cc4cccc(N5CCCCC5=O)c4)c4ccccc43)[C@@H]2C)cc1 | 2.13 (inactive) | 0.587 | -2.59 | -0.38 (inactive) | -0.929 (inactive) | -0.607 (inactive) |
| O=C1OC[C@@H](c2ccccc2)n2cc(/C=C/c3ccccc3)cc21 | 0.623 (inactive) | 0.505 | -0.0812 | 0.816 (inactive) | -0.481 (inactive) | -0.268 (inactive) |

| SMILES | composite z-score [1] | composite z-score (XIP peptide (Xip251-270)) | z-score [2] | z-score [3] | z-score [4] | z-score [5] |
| --- | --- | --- | --- | --- | --- | --- |
| CC(C)C[C@@H]1NC(=O)[C@H]2C[C@@H](C(=O)O)[C@@H](c3cccc(OCCO)c3)N2C1=O | 0.693 (inactive) | 0.737 | -0.404 | -2.46 (inactive) | -0.03 (inactive) | -0.134 (inactive) |
| O=C1c2ccccc2[C@@]2(Cc3ccccc3N(CC(F)(F)F)C2=O)[C@H](c2ccc(CO)cc2)N1Cc1ccccc1 | -0.158 (inactive) | -0.48 | -1.17 | 1.26 (inactive) | -0.191 (inactive) | -0.494 (inactive) |
| O=C1C[C@@](C(=O)NCC(F)(F)F)(c2ccc([N+](=O)[O-])cc2)[C@@H](c2ccc(CO)cc2I)N1CC12CC3CC(CC(C3)C1)C2 | 2.08 (inactive) | 0.797 | -1.23 | -2.47 (inactive) | -0.353 (inactive) | -0.245 (inactive) |
| Cc1ccc(S[C@]2(C(=O)NCc3ccccc3)CC(=O)N(Cc3ccccc3Cl)[C@@H]2c2ccc(CO)cc2)cc1 | 1.65 (inactive) | 0.825 | -1.2 | -2.65 (inactive) | 0.172 (inactive) | 0.622 (inactive) |
| COc1ccc(NN2C(C(O)c3ccc(F)cc3)C=CC3C(=O)N(C4CCCCC4)C(=O)C32)cc1 (stereo unspecified) | 0.331 (inactive) | 0.878 | -0.517 | -4.3 (inactive) | 0.472 (inactive) | 0.0539 (inactive) |
| CC1C2C(CCCO)=CC(C3C(=O)N(C(N)=O)C(=O)C23)N1Cc1cccc(OC(F)(F)F)c1 (stereo unspecified) | 1.51 (inactive) | 0.256 | -0.128 | -7.99 (inactive) | 0.37 (inactive) | 0.181 (inactive) |
| C#CCN(C(=O)OC(C)(C)C)[C@H](CO)c1ccccc1 | -0.235 (inactive) | -0.182 | -0.333 | -3.85 (inactive) | -0.306 (inactive) | -0.368 (inactive) |
| C=C(COC)C(=O)CC[C@H](OC(C)=O)c1ccccc1OCCO | -0.245 (inactive) | 0.337 | -2.64 | -3.78 (inactive) | -0.201 (inactive) | -0.218 (inactive) |
| [N-]=[N+]=Nc1ccccc1C[C@@]1(C(=O)NCC(O)CO)N=C(c2ccc(OCCCO)cc2)O[C@@H]1c1ccccc1N=[N+]=[N-] (stereo partly specified) | 0.0609 (inactive) | 0.0519 | -2.15 | -2.28 (inactive) | -0.0996 (inactive) | 0.263 (inactive) |
| CC(C)c1ccc(NN2C(C(O)C3CCCCC3)C=CC3C(=O)N(c4ccccc4)C(=O)C32)cc1 (stereo unspecified) | 0.668 (inactive) | 0.788 | 0.142 | -2.78 (inactive) | 0.333 (inactive) | -0.566 (inactive) |
| COc1ccc([Si](C)(C)[C@@H]2[C@@H](CC(=O)N3CCC[C@H]3CO)O[C@]3(C(=O)N(Cc4cccc(N5C(=O)c6cccc7cccc5c67)c4)c4ccccc43)[C@H]2C)cc1 | 3.7 (inactive) | 0.703 | -2.1 | -2.34 (inactive) | -0.798 (inactive) | -0.489 (inactive) |
| C=CCN1C(=O)[C@@]2(O[C@@H](CCO)[C@H]([Si](C)(C)c3ccc(OC)cc3)[C@H]2C)c2cc(N3CCCCC3=O)ccc21 | 0.561 (inactive) | 0.625 | -2.42 | -6.02 (inactive) | -1.22 (inactive) | -0.485 (inactive) |
| CC(C)C[C@@H]1NC(=O)[C@@H]2C[C@H](C(=O)NCCCCCNC(=O)CS)[C@H](c3ccc(O)cc3)N2C1=O | 0.741 (inactive) | 0.56 | -1.13 | -0.472 (inactive) | 0.581 (inactive) | 0.313 (inactive) |
| COCCCNC(=O)[C@]1(Cc2ccccc2CN=[N+]=[N-])N=C(c2ccc(OCCCO)cc2)O[C@@H]1c1ccccc1N=[N+]=[N-] | 0.228 (inactive) | -0.184 | -2.03 | -0.994 (inactive) | -0.364 (inactive) | -0.601 (inactive) |
| COC(=O)[C@@]1(Cc2ccc(F)cc2)[C@H]2c3cc(C(=O)N(C)C)n(Cc4ccsc4Br)c3C[C@H]2CN1C(=O)c1ccccc1 | 1.29 (inactive) | 0.102 | -1.75 | -5.36 (inactive) | -0.219 (inactive) | -1.12 (inactive) |
